Screens: PubChem, several laboratories
SRC3 inh – inhibitors of human steroid receptor coactivator 3 (SRC3). inhibition, % at 3.6 µM. AID 588352. HEK293 GAL4-SRC3 luciferase reporter, luminescence. 0.17% of 360,000 active. Q9Y6Q9;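 active = inhibition above a per-campaign cutoff, the mean of all compounds plus 3 SD, cut at about 60% in these data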;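 also: 0% = DMSO-treated cells and 100% = gossypol-treated cells at 36 µM; higher means less SRC3-driven luciferase light from the GAL4 reporter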
NCOA2 inhibitor – human SRC2 (NCOA2) inhibition; Q15596; HEK293 GAL4-SRC2 luciferase reporter, luminescence; inhibition, % at 9 µM; 0.17% of 370,000 active;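 active = inhibition above the mean inhibition of all tested compounds plus 3 SD, set per campaign, cut at about 52% in these data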;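 also: 0% = DMSO treated cells and 100% = cells given Gossypol at 36 µM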
SRC1 inh – inhibitors of human steroid receptor coactivator 1 (SRC1); AID 588354; HEK293 GAL4-SRC1 luciferase reporter, luminescence; Q15788; inhibition, % at 3.6 µM; 0.12% of 360,000 active;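 active = inhibition above the campaign mean plus 3 SD, with each screening campaign given its own cutoff, cut at about 60% in these data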;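 also: 0% = DMSO treated cells and 100% = gossypol at 36 µM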
LRH-1 inv ag – inverse agonists of human LRH-1 (NR5A2) | HEK293T StAR-luciferase reporter, LRH-1 transfected, 24 h | inhibition, % at 3.6 µM | O00482 | AID 602396 | 0.13% of 360,000 active;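 active = inhibition above the mean inhibition of all tested compounds plus 3 SD, cut at about 73% in these data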;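 also: 0% = DMSO wells and 100% = reporter-only cells lacking LRH-1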
Shn3 inh set2 – Schnurri-3 reporter inhibition in Clone20 osteoblasts; Clone20 osteoblast Shn3 3'UTR firefly luciferase, 24 h; inhibition, % at 12.5 µM; 0.52% of 360,000 active;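 active = mean inhibition of at least 75% with every replicate also reaching 75%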;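 also: 0% = median of neutral control wells and 100% = pilot-screen positive control compound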
Gli-Sufu block – antagonists of Gli-Sufu signaling | Sufu-KO-LIGHT fibroblasts, Gli luciferase reporter luminescence | AID 588413 | 0.74% of 340,000 active | inhibition, % at 5 µM;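 active = inhibition above about 55%, limit read from the data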;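 also: 0% = DMSO-treated cells and 100% = wells with medium but no cells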
Numbers without * were called inactive; / = no result given. Rows were chosen to be rich in hits. Some 1.1% of all compounds tested hit in one or more screens of this group.

SMILES	SRC3 inh	NCOA2 inhibitor	SRC1 inh	LRH-1 inv ag	Shn3 inh set2	Gli-Sufu block
CCOC(=O)c1cnc(-n2nc(C)cc2C)nc1NC1CCCCC1	5	23	12	19	84	82*
CC(=O)Nc1ccc(NC2=Nc3ccccc3N3C2=Nc2c(c(C)nn2-c2ccccc2)C3c2ccccc2)cc1 (stereo unspecified)	15	0	2	3	14	60*
Cc1c(C)n(Cc2ccc(-c3ccccc3C(=O)O)cc2)c2ccc(C(=O)N[C@@H](C)c3ccc([N+](=O)[O-])cc3)cc12	/	-11	/	/	/	/
Cc1ccc(NC(=O)CCN2CCCCC2)cc1	8	59*	20	9	25	1
COc1ccc(/C=N/N2CCN(Cc3ccccc3)CC2)cc1	-51	28	1	4	-11	3
CC(=O)NC(Cc1ccccc1)P(=O)(O)O (stereo unspecified)	/	-32	/	/	/	/
CCN(CC)c1ccc2c(Cl)c(Br)c(=O)oc2c1	7	/	-3	17	98*	7
CCCCOCCCNC(=O)C[C@H]1C(=O)N(Cc2ccc(OC)cc2)C2=CCCCC[C@@]21C(=O)OC	/	-24	/	/	/	/
COC(=O)[C@H]1C[C@@]2(N3CCCCC3)c3ccccc3N[C@H]2N1S(=O)(=O)c1ccc(C)cc1	/	-14	/	/	/	/
Cc1ccc(Nc2c(-c3ccccn3)nc3ccc(C)cn23)cc1	-9	2	-40	-35	95*	19
O=C(NCc1ccc2c(c1)OCO2)c1nc(S(=O)(=O)Cc2ccccc2)ncc1Cl	-6	-23	-49	-3	94*	3
Cc1cc(=O)n(C)c2ccccc12	-3	-28	6	7	-8	3
O=C(CCCN1C(=O)/C(=C/c2ccccc2Cl)SC1=S)NNC(=O)c1cccnc1	18	79*	18	20	9	-17
O=C(COc1ccc(Cl)cc1Cl)Nc1ccccn1	59	82*	63*	51	71	-31
O=C(O)c1cccc(COc2ccccc2Cl)c1	-47	-20	-32	-122	89*	-103
O=C(/C=C/c1ccccc1)CC(O)(c1ccccc1)C(F)(F)F (stereo unspecified)	72*	40	40	20	-14	-5
CCCCS(=O)(=O)/C=C\C=C/S(=O)(=O)CCCC	-39	/	-330	59	96*	34
COC(=O)C1CN(Cc2cn(Cc3ccc(OC)cc3)nn2)CCS(=O)(=O)N1Cc1ccc(Cl)cc1 (stereo unspecified)	/	12	/	/	/	/
CC(C)CN1CN2CCc3ccccc3C2CS1(=O)=O (stereo unspecified)	/	-11	/	/	/	/
O=C(CCS(=O)(=O)c1ccccc1)Nc1ccc(F)cc1F	/	4	/	/	/	/
COC1=CC(=O)c2c(ccc3ncnc(N)c23)C1=O	69*	62*	60	72	97*	56*
CCCCCCn1c2c(c(=N)c3c1CCC3)CCC2	75*	-8	67*	92*	70	89*
N=c1c2c(-c3ccccc3)c(-c3ccccc3)n(Cc3ccccc3)c2ncn1CCCn1ccnc1	67*	-32	50	40	34	26
COc1ccccc1N1CCN(Cc2ccc(O)c3ncccc23)CC1	25	14	1	13	88*	76*
CCCCOCCCNC(=O)C[C@H]1C[C@@]2(C(=O)OC)C(=C[C@H](C3CCCC3)O[C@@H]2C)N(Cc2cccc3ccccc23)C1=O	/	-31	/	/	/	/
SMILES	SRC3 inh	NCOA2 inhibitor	SRC1 inh	LRH-1 inv ag	Shn3 inh set2	Gli-Sufu block
COc1ccc2c(n1)Sc1nc3ccccc3nc1N2	-96	65*	-105	-147	-39	2
COc1cc(C=Nn2c(-c3n[nH]c4c3CCC4)n[nH]c2=S)ccc1OCc1ccccc1	/	-32	/	/	/	/
Nc1ncnc2c1ncn2C1O[C@H](CO)[C@@H](O)[C@@H]1O (stereo partly specified)	-5	-7	-5	3	-36	-3
COC(=O)[C@]12C[C@H](CC(=O)NCCCN3CCCC3=O)C(=O)N(CCc3ccc(OC)c(OC)c3)C1=C[C@H](C1CCCC1)O[C@@H]2C	/	0	/	/	/	/
COc1ccc(S(=O)(=O)N2CCOCC2)cc1NC(=O)COC(=O)CC1CC2CCC1C2 (stereo unspecified)	6	-24	-3	15	87*	4
CCn1c(=O)c([N+](=O)[O-])c(Cl)c2ccccc21	-7	/	5	6	96*	2
COCCN1Cc2cccc(C(=O)Nc3ccc4c(c3)OCCO4)c2C1=O	-14	9	-6	3	87*	7
O=c1[nH]c(=O)n([C@H]2C[C@H](O)[C@@H](CO)O2)cc1C(F)(F)F	65*	-27	77*	-35	30	42
O=S(=O)(/N=S1\CC=CCN1S(=O)(=O)c1ccccc1)c1ccccc1 (stereo unspecified)	-5	14	-19	26	94*	3
CCCCNC(=O)C[C@H]1C[C@@]2(C(=O)OC)C(=C[C@H](C3CCCC3)O[C@@H]2C)N(Cc2ccco2)C1=O	/	-1	/	/	/	/
CCN(CC)c1ccc2c(C)c(Cl)c(=O)oc2c1	4	-11	2	-8	5	-3
C=CCN1C(=O)[C@@H](CC(=O)NCCc2ccccc2OC)[C@]2(C(=O)OC)CCCCC=C12	/	10	/	/	/	/
Cc1cc(/C=N/n2cnnc2)c(C)n1-c1ccc(OCc2ccc(Cl)cc2)cc1	23	30	16	44	77	63*
CCN1CCN(C(=S)c2ccc(-c3ccccc3)cc2)CC1	18	71*	28	11	37	7
CCSc1nc2ccccc2n1C(=O)/C=C/c1ccc(OC)c(OC)c1	24	32	-5	-4	96*	8
COc1ccc(C(C(=O)NC2CCCC2)n2c(Cc3cc(F)cc(F)c3)nc3ccccc32)cc1 (stereo unspecified)	/	12	/	19	/	/
COC(=O)C[C@@H]1CC[C@H]2[C@@H](COc3ccc(NC(=O)c4ccc(C(F)(F)F)cc4)cc3C(=O)N2C)O1	/	10	/	/	/	/
COC(=O)[C@]12C[C@H](CC(=O)NCc3ccc(C)o3)C(=O)N(Cc3cccc4ccccc34)C1=C[C@H](C(C)C)O[C@@H]2C1CC1	/	16	/	/	/	/
O=C(Nc1ccc(Br)cc1)OC1CC2CC1[C@H]1CCCCN1[C@H]2Cc1ccccc1 (stereo partly specified)	/	15	/	/	/	/
COC(=O)c1ccc(/C=C2/SC(=S)N(CCCC(=O)Nc3ccccn3)C2=O)cc1	13	4	-4	4	10	9
COc1ccc(CNC(=S)OC2CCC23CCC(c2ccccc2)CC3)cc1 (stereo unspecified)	/	-6	/	/	/	/
Oc1cc(-c2cccnc2)cc2cccnc12	-9	0	-15	14	89*	29
O=C(O)CC1SC(=Nc2ccccc2)N(c2ccccc2)C1=O (stereo unspecified)	6	-17	-8	-2	-4	4
